CYP2C9 activ = increases human cytochrome P450 2C9 activity; AID 1024; activation factor at 5 µM; recombinant CYP2C9, luciferin-H conversion, luminescence; active compounds read high; factor 1 = untreated enzyme, 0 = blocked; actives 1.4% (n = 96,000);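 active = activation factor of 2 or more for CYP2C9 at a 5 µM dose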;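 also: 0 = sulfaphenazole-blocked wells and 1 = vehicle-only wells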
Target sequence (P11712 whole entry, looked up): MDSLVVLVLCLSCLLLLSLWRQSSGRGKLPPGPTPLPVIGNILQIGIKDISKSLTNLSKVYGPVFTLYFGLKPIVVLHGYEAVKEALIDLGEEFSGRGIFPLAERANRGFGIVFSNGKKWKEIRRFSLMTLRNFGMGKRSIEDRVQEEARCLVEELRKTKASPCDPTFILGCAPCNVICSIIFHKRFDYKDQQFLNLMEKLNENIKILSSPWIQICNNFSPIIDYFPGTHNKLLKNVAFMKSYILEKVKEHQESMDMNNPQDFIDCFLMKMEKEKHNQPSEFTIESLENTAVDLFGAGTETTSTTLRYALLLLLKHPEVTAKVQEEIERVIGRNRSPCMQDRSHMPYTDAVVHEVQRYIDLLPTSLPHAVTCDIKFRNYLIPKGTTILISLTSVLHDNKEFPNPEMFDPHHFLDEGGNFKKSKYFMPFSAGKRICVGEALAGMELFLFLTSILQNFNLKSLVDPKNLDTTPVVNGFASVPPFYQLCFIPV
CYP2C19 inh = blocks human cytochrome P450 2C19; P33261; CYP2C19 Supersomes, luciferin-H EGE luminescence, 30 min; inhibition, % at 5 µM; actives 21% (n = 96,000); AID 778;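 active = CYP2C19 inhibition above a set limit at 5 µM in the primary screen, cut at about 50% in these data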;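 also: plate controls were negative control wells for no effect and 2.5 mM tranylcypromine positive control for full effect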
MRP resist rev = compounds reversing MRP-mediated drug resistance; actives 0.04% (n = 85,000); differential viability (reversal), % at 10 µM; AID 602; H69AR cells + 2 uM doxorubicin, CellTiter-Glo, 72 h;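 active = viability drop by adding the cancer drug above about 55%, with treated viability meeting a 40% cutoff, limit read from the data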;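 also: viability without doxorubicin minus viability with 2 µM doxorubicin for each compound; larger differential means the compound sensitizes cells more to doxorubicin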
CYP2C9 inhib = human CYP2C9 inhibition; P11712; CYP2C9 Supersomes, luciferin-H conversion, luminescence; inhibition, % at 5 µM; actives 20% (n = 96,000); AID 777;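 active = blocking of liver enzyme CYP2C9 beyond about 50% at 5 µM, limit read from the data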
CYP2C19 activ = cytochrome P450 2C19 (human) activation. P33261. recombinant CYP2C19, luciferin-H EGE luminescence; active compounds read high; 0 = fully inhibited enzyme, 1 = untreated enzyme. activation factor at 5 µM. 96,000 tested, under 10 active;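 active = activation factor of at least 2 at 5 µM in the primary screen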;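 also: 0 = wells with 2.5 mM tranylcypromine and 1 = vehicle-only wells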
MRP-1 activ = activators of MRP-1. H69AR cells + doxorubicin, viability rescue, CellTiter-Glo. viability increase, % at 10 µM. actives 0.61% (n = 140,000). AID 799;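 active = viability gain under doxorubicin at or above a set limit, the compound median plus 3 SD, cut at about 4.7% in these data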;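 also: MRP-1 overexpressing cells given doxorubicin 25 µM after compound pretreatment; 18-22 h compound pretreatment then 72 h with doxorubicin before readout; 0% = doxorubicin-only wells and 100% = vehicle-treated cells without doxorubicin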
* hit, by the source's call; / = no result given. The list is not random: actives were taken first. Their share in the collection is about 21%.

SMILES | CYP2C9 activ | CYP2C19 inh | MRP resist rev | CYP2C9 inhib | CYP2C19 activ | MRP-1 activ
CC(=O)N(c1ccc(Cl)cc1)c1c[nH]c2ccccc12 | 0.3 | 92* | 2 | 70* | 0.1 | -2
CCCC(=O)Nc1ccccc1NC(C)=O | 1.1 | -12 | 4 | -9 | 1.1 | -1
Cc1ccc(O)c(CNc2ccccn2)c1 | 0.7 | 67* | / | 33 | 0.3 | -1
CCOc1ccc(CCNC(=O)CCN2C(=O)COc3ccccc32)cc1OCC | 0.7 | 15 | 9 | 32 | 0.9 | 0
CN(CC(=O)NCc1ccccn1)S(=O)(=O)c1ccccc1 | 0.9 | 20 | -17 | 13 | 0.8 | -2
O=C(CCCCCN1C(=O)c2ccccc2C1=O)NCc1ccco1 | 0.4 | 22 | -5 | 60* | 0.8 | -1
COc1ccc(OCC(=O)NNC(=O)C(=O)Nc2ccc(C)cc2)cc1 | / | / | / | / | / | 0
Fc1ccc(NCc2cccnc2)cc1 | 0.8 | 58* | -1 | 17 | 0.4 | 0
CC(C)(C)N=Cc1cc(-c2ccccc2)sc1O | 0.9 | 8 | 11 | 6 | 0.9 | 1
CC(C)NC(=O)c1cc(-c2ccco2)nn1-c1ccc(Cl)cc1 | 0.7 | 8 | / | 34 | 0.9 | -3
COc1cccc(NC(=S)/C(=C(\[O-])c2ccc(C)c([N+](=O)[O-])c2)[n+]2ccccc2)c1 | 0.5 | 27 | -8 | 45 | 0.7 | -3
c1ccc(Cn2nnc3c(Nc4ccc5c(c4)OCO5)nc(C4CC4)nc32)cc1 | 0.6 | 7 | / | 36 | 0.9 | -1
CC1CCN(c2oc(-c3ccccc3Cl)nc2C#N)CC1 | 0.1 | 86* | 4 | 87* | 0.1 | -2
NC(=O)c1ccc(NC(=O)COC(=O)c2cccc(Oc3ccccc3)c2)cc1 | / | / | / | / | / | -3
O=C(Nc1ccncc1)c1ccc(NS(=O)(=O)c2cccc(F)c2)cc1 | / | / | / | / | / | -1
N#Cc1ccc(N2Cc3ccccc3C2=NC(=O)c2cccnc2Cl)cc1 | / | / | / | / | / | -1
Cc1cc2c(s1)CCCCC(=O)N2 | 1.2 | 5 | / | -17 | 0.9 | -2
O=S(=O)(Nc1ccc(Cc2ccncc2)cc1)N1CCCC1 | 0 | 100* | 19 | 97* | 0 | -1
Cc1nnc(SCc2ccccc2)nc1/C=C/NOCc1ccc(Cl)cc1Cl | 0.1 | 79* | -2 | 88* | 0.2 | 1
COc1cc(C(=S)N2CCCC2)cc(Cl)c1OCC(=O)Nc1ccc(C)cc1C | / | / | / | / | / | 0
CCOc1ccc(NC(=O)CSc2nnc(CCNC(=O)c3ccc(OC)cc3)n2C)cc1 | 0.4 | 33 | -12 | 57* | 0.7 | -1
CCc1nc(SCC(=O)NNC(=O)C2CCCCC2)c2ccccc2n1 | 1.8 | -4 | / | -81 | 1 | -2
C=CCSC1=C(C#N)C(c2ccc(C(C)C)cc2)CC(=O)N1 (stereo not drawn) | 0.2 | 74* | 9 | 82* | 0.3 | 0
CCCCOc1cccc(NC(=O)CSc2nccn2C)c1 | 1 | 31 | -9 | 0 | 0.7 | -2
COc1ccc(Nc2nc(NCc3ccco3)nc(N/N=C/c3ccc(O)cc3)n2)cc1 | / | / | / | / | / | 0
SMILES | CYP2C9 activ | CYP2C19 inh | MRP resist rev | CYP2C9 inhib | CYP2C19 activ | MRP-1 activ
CC1CCCC(C)N1C(=O)Cn1c(SCC(=O)NCc2ccc3c(c2)OCO3)nc2ccccc21 (stereo not drawn) | 0.1 | 64* | -15 | 90* | 0.4 | -3
Nc1ccc(OCc2ccccc2)cc1 | / | / | 18 | / | / | -3
CCNc1nc(NCC)n2c(SCC(=O)NC34CC5CC(CC(C5)C3)C4)nnc2n1 | / | / | / | / | / | -1
O=C(COC(=O)c1cc(-c2ccco2)nc2ccccc12)NCc1ccccc1 | 0.4 | 33 | / | 61* | 0.7 | -1
Cc1ccc(CSc2nnc(-c3cccs3)n2C)cc1 | / | / | 11 | / | / | -3
Cc1cccc(NC(=O)C2CCCN2S(=O)(=O)c2cccc3cccnc23)c1 (stereo not drawn) | 0.3 | 27 | 0 | 70* | 0.7 | -2
COc1ccc2nc(NC(=O)CSC3=NCCS3)sc2c1 | 0.7 | 64* | -21 | 29 | 0.4 | -6
O=C(Nn1cnc2ccccc2c1=O)C1CCCCC1 | 0.8 | 7 | 22 | 16 | 0.9 | -1
CCn1cc(CNC(=O)CCSc2nc(-c3ccco3)cc(C(F)(F)F)n2)cn1 | 0.8 | 24 | -44 | 19 | 0.8 | -4
N#Cc1ccc(/C=N/NC(=O)c2cc(-c3cccs3)nc3ccccc23)cc1 | / | / | / | / | / | -3
Cc1ccc(S(=O)(=O)NC(c2ccccc2)C(C)C(=O)n2nc(C)cc2C)cc1 (stereo not drawn) | 0.5 | 100* | / | 50 | 0 | -1
CC1CCCCC1NC(=O)CSc1nnc(-c2ccccc2)n1N (stereo not drawn) | 0.4 | 88* | 15 | 56* | 0.1 | 2
O=C(CN1C(=O)c2ccccc2C1=O)Nc1cccc2cccnc12 | 1 | -13 | -7 | -3 | 1.1 | -2
CCc1ccc(N(CC(=O)NC)S(C)(=O)=O)cc1 | 1 | 14 | 16 | -2 | 0.9 | 1
COc1ccc(OC)c(S(=O)(=O)NCc2csc(-c3ccccc3)n2)c1 | 0.6 | 62* | / | 37 | 0.4 | 0
CC(=O)C(C)Oc1cc(C)cc2oc(=O)c(C)c(C)c12 (stereo not drawn) | 0.4 | 28 | -1 | 57* | 0.7 | -3
CCOc1ccc(N(CC(=O)NC2CCCC2)S(=O)(=O)c2c(C)[nH]c(=O)[nH]c2=O)cc1 | 0.7 | -6 | 4 | 33 | 1.1 | 0
CN(c1ccccc1)S(=O)(=O)c1cccc(C(=O)N2CCN(c3ccccn3)CC2)c1 | 0.1 | 79* | 23 | 88* | 0.2 | -1
CCCN(C(=O)Cn1ncc2c(=O)oc3ccccc3c21)c1cccc(C)c1 | 0.4 | 36 | 6 | 60* | 0.6 | -4
CC(=O)Nc1ccc(C(=O)OCc2ccc(Cl)cc2)cc1 | 0.2 | 63* | / | 75* | 0.4 | -3
CCCCC(=O)Nc1cccc(NC(=O)c2ccc(Br)o2)c1 | 0.1 | 70* | 8 | 93* | 0.3 | -3
COc1cccc(S(=O)(=O)NCc2ccc3c(c2)OCO3)c1 | 0.1 | 100* | 3 | 91* | 0 | 1
COc1ccc(S(=O)(=O)Nc2ccc3c(c2)OCCO3)cc1Cl | 0.1 | 99* | 6 | 93* | 0 | -1
CN1C(=O)c2ccccc2C(C(=O)O)C1c1cn(C)c2ccccc12 (stereo not drawn) | 0.8 | 15 | -4 | 17 | 0.8 | -3
O=[N+]([O-])c1ccc(NCCCNS(=O)(=O)c2ccc(Cl)cc2)c(Cl)c1 | 0.5 | 72* | / | 49 | 0.3 | -2

Screens: PubChem, several laboratories
